The source made the active and inactive calls. The rule behind the calls is not given here.
What follows are compounds tested against Pantothenate synthetase (Mycobacterium tuberculosis (strain ATCC 25618 / H37Rv)) (UniProt P9WIL5) (assay: Recombinant Mtb pantothenate synthetase (PanC) inhibitors, coupled enzyme, confirmatory (AID 375;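 note: 0% = full reaction with vehicle and 100% = no enzyme background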)). Conditions: coupled enzyme assay; at 10 µM, hits give high values.
Chain of Pantothenate synthetase (Mycobacterium tuberculosis (strain ATCC 25618 / H37Rv)) (P9WIL5 whole entry, looked up): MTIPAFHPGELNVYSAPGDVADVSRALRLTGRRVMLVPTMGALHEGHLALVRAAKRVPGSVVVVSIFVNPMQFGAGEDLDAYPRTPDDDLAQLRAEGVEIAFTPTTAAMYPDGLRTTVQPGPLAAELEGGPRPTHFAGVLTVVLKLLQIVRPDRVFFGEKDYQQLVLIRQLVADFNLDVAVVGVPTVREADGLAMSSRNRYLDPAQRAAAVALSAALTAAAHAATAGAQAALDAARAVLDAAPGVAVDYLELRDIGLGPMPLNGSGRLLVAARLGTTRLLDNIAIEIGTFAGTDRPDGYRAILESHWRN
For `Nn1c(CSc2nc3ccccc3o2)nnc1CSc1nc2ccccc2o1`, the inhibition was 0% (inactive).
For `O=C(NCc1ccco1)c1noc2c1CCCCC2`, the inhibition was 12% (inactive).
For `CC(CCc1ccccc1)NC(=O)CSc1nc(N)cc(N)n1` (stereo not given), the inhibition was 0% (inactive).
For `N=c1nc(N2CCCCC2)cc(N)n1O`, the inhibition was 0% (inactive).
`COc1cccc(-c2nnc(SCC(N)=O)n2-c2ccc(Cl)cc2)c1` was tested, and the inhibition was 0% (inactive).
For `O=C(CCCCC(=O)NCc1cccs1)NCc1cccs1`, the inhibition was 8% (inactive).
`COc1ccc(CN(C(=O)c2oc3ccccc3c2C)C2CCS(=O)(=O)C2)cc1` (stereo not given) was tested, and the inhibition was 0% (inactive).
`COc1ccc(S(=O)(=O)Nc2ccc(F)c(F)c2)cc1Cl` was tested, and the inhibition was 0% (inactive).
With `O=C(Nc1cccc2ncccc12)c1ccc2c(c1)OCCO2` the inhibition was 0% (inactive).
For `Cc1ccc(CNC(=O)CSc2n[nH]c(N)n2)cc1`, the inhibition was 0% (inactive).
With `COc1ccc2cnn(-c3ccccc3)c(=O)c2c1OC` the inhibition was 6% (inactive).
In the case of `O=c1cnnc(NCc2ccccc2)[nH]1`, the inhibition is reported as 0% (inactive).
With `O=C(CC(C(=O)N1CCc2ccccc21)n1ccnc1)NCc1cccnc1` (stereo not given) the inhibition was 0% (inactive).
In the case of `O=C(Nc1ccc2c(c1)OCCO2)C1CCN(C(=O)c2ccc(F)cc2)CC1`, the inhibition is reported as 0% (inactive).
For `CCS(=O)(=O)N1CCCC(C(=O)NCCc2ccc(OC)c(OC)c2)C1` (stereo not given), the inhibition was 4% (inactive).
For `O=C(NC1CCN(Cc2ccccc2)CC1)C1CCN(S(=O)(=O)c2cccc3cccnc23)CC1`, the inhibition was 0% (inactive).
`Cc1cc(/C=N/n2cnnc2)c(C)n1-c1cccc(Cl)c1` was tested, and the inhibition was 0% (inactive).
For `CCCN1CCC(NC(=O)Nc2ccc(OC)c(OC)c2)CC1`, the inhibition was 0% (inactive).
For `O=C(O)c1cccc(S(=O)(=O)N2CCOCC2)c1`, the inhibition was 2% (inactive).
`COc1ccc(Br)cc1C1N2CC3(C)CN1CC(C)(C2)C3=O` (stereo not given) was tested, and the inhibition was 0% (inactive).
In the case of `COc1ccccc1C(O)P(=O)(OC(C)C)c1ccc(N(C)C)cc1` (stereo not given), the inhibition is reported as 0% (inactive).
For `O=C(O)c1cc(Cl)c(Cl)cc1C(=O)N1CCCC1`, the inhibition was 1% (inactive).
In the case of `COc1ccc(N2C(=O)CC(N3CCN(S(=O)(=O)c4c(F)cccc4F)CC3)C2=O)cc1OC` (stereo not given), the inhibition is reported as 1% (inactive).
`C/C(NC1CCCC1)=C(/C#N)C(N)=O` was tested, and the inhibition was 9% (inactive).
`COc1ccc(-c2nc(C#N)c(N3CCN(c4ccccc4)CC3)o2)cc1` was tested, and the inhibition was 0% (inactive).
In the case of `Oc1c(I)cc(I)c2cccnc12`, the inhibition is reported as 2% (inactive).
`CC1=Nn2c(nnc2-c2cc(-c3ccccc3)n[nH]2)SC1` was tested, and the inhibition was 0% (inactive).
For `CCOC(=O)N1CCC(NC(=O)C2CCC(Cn3c(=O)[nH]c4ccccc4c3=O)CC2)CC1` (stereo not given), the inhibition was 9% (inactive).
With `CCC(C)c1ccc(NC(=O)C2CC2)cc1` (stereo not given) the inhibition was 0% (inactive).
With `Cc1cc2c(c(=O)o1)C(Cc1ccccc1)C(C#N)=C(N)O2` (stereo not given) the inhibition was 1% (inactive).
With `O=C(Nc1ccc2c(c1)nc1n2CCN(Cc2ccccc2)C1)c1cccs1` the inhibition was 0% (inactive).
With `Cc1ccc(C)c(N2CCN(CCCNC(=O)Cn3cc4c(n3)CCCCC4)CC2)c1` the inhibition was 2% (inactive).
In the case of `O=C(Nc1cccc(C(F)(F)F)c1)c1cccnc1N1CCCC1`, the inhibition is reported as 4% (inactive).
For `COc1ccc(S(=O)(=O)NCc2ccc3c(c2)OCO3)cc1C(=O)O`, the inhibition was 5% (inactive).
For `CC1(C)O[C@@H]2C[C@H]3[C@@H]4C[C@H](F)C5=CC(=O)CC[C@]5(C)[C@H]4[C@@H](O)C[C@]3(C)[C@]2(C(=O)CO)O1`, the inhibition was 7% (inactive).
`Cc1ccccc1NC(=O)C1CCCN(S(=O)(=O)c2cnc[nH]2)C1` (stereo not given) was tested, and the inhibition was 2% (inactive).
With `CC1(C)CC(=O)c2c(O)cc(O)cc2O1` the inhibition was 3% (inactive).
With `CCCc1c(O)nc(SCC(=O)NCCc2ccc(OC)c(OC)c2)[nH]c1=O` the inhibition was 0% (inactive).
With `CCCOc1cccc(C2/C(=C(/O)c3ccccc3)C(=O)C(=O)N2CCN(C)C)c1` (stereo not given) the inhibition was 0% (inactive).
In the case of `CCN(CC)S(=O)(=O)c1ccc2c(c1)nc(SCn1nnc3ccccc3c1=O)n2CC`, the inhibition is reported as 0% (inactive).

Source: PubChem BioAssay
